Among all 5,500 compounds or so, about 2,000 (36%) were called active. About 18% were inconclusive and are not listed. No stated cut-off is given here; in the data, active means normalized growth mostly below about 0.91 (no sharp cut-off); inconclusive means no clear call, values can overlap the other calls; inactive means mostly above about 0.92. This is one part of the list.
Experiment: chemical genetic growth profiling, strain panel (AID 1159580);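 further: tested at 20 µM; growth read once vehicle control cultures reached saturation at 30 °C; 1 = growth at the plate median or of vehicle wells; lower values mean less growth of the strain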
Conditions: S. cerevisiae deletion strains, growth OD

Measured: normalized growth

CC12CC[C@@H](O)CC1=CC[C@@H]1C2CCC2(C)C(=O)CC[C@@H]12 (stereo partly specified)
active: locus YHR030C, strain SLT2, active compounds read low 0.787
inactive: locus YAR019C, strain CDC15, active compounds read low 1.01 | locus YBL105C, strain PKC1, active compounds read low 1.01 | locus YBR135W, strain CKS1, active compounds read low 1.02 | locus YBR136W, strain MEC1, active compounds read low 1.01 | locus YBR160W, strain CDC28, active compounds read low 1.02 | locus YDL017W, strain CDC7, active compounds read low 1.02 | locus YDL028C, strain MPS1, active compounds read low 1.02 | locus YDL101C, strain DUN1, active compounds read low 1 | locus YDL108W, strain KIN28, active compounds read low 1.01 | locus YDL132W, strain cdc53, active compounds read low 1.02 | locus YDL214C, strain PRR2, active compounds read low 0.915 | locus YDR052C, strain DBF4, active compounds read low 1.01 | locus YDR054C, strain cdc34, active compounds read low 1.01 | locus YDR226W, strain ADK1, active compounds read low 1.01 | locus YDR477W, strain SNF1, active compounds read low 0.909 | locus YER123W, strain YCK3, active compounds read low 0.822 | locus YER133W, strain GLC7, active compounds read low 0.915 | locus YFL009W, strain cdc4, active compounds read low 1.02 | locus YFL029C, strain CAK1, active compounds read low 1.01 | locus YFR003C, strain YPI1, active compounds read low 1.01 | locus YFR019W, strain FAB1, active compounds read low 0.801 | locus YFR028C, strain CDC14, active compounds read low 1.01 | locus YGR040W, strain KSS1, active compounds read low 0.889 | locus YGR052W, strain FMP48, active compounds read low 0.924 | locus YGR092W, strain DBF2, active compounds read low 0.695 | locus YHR079C, strain IRE1, active compounds read low 0.96 | locus YHR082C, strain KSP1, active compounds read low 0.95 | locus YHR205W, strain SCH9, active compounds read low 0.852 | locus YIL147C, strain SLN1, active compounds read low 1.01 | locus YJL095W, strain BCK1, active compounds read low 0.815 | locus YJL128C, strain PBS2, active compounds read low 0.973 | locus YJL157C, strain FAR1, active compounds read low 0.893 | locus YJR016C, strain ILV3, active compounds read low 1.02 | locus YJR066W, strain TOR1 (second series), active compounds read low 0.848 | locus YJR066W, strain TOR1, active compounds read low 0.901 | locus YKL048C, strain ELM1, active compounds read low 0.957 | locus YKL067W, strain YNK1, active compounds read low 0.924 | locus YKL101W, strain HSL1, active compounds read low 0.913 | locus YKL193C, strain SDS22, active compounds read low 1.01 | locus YKL203C, strain TOR2, active compounds read low 0.92 | locus YLR113W, strain HOG1, active compounds read low 0.996 | locus YLR133W, strain CKI1, active compounds read low 0.904 | locus YLR403W, strain SFP1, active compounds read low 0.801 | locus YML070W, strain DAK1, active compounds read low 0.903 | locus YMR001C, strain CDC5, active compounds read low 1 | locus YMR205C, strain PFK2 (second series), active compounds read low 0.916 | locus YMR277W, strain FCP1, active compounds read low 1.01 | locus YNL006W, strain LST8, active compounds read low 1.02 | locus YNL020C, strain ARK1, active compounds read low 0.908 | locus YNL161W, strain CBK1, active compounds read low 1.02 | locus YNL183C, strain NPR1, active compounds read low 0.95 | locus YNL207W, strain RIO2, active compounds read low 1.01 | locus YNL222W, strain SSU72, active compounds read low 1.02 | locus YNL307C, strain MCK1 (second series), active compounds read low 0.787 | locus YOL078W, strain AVO1, active compounds read low 1 | locus YOL136C, strain PFK27, active compounds read low 0.838 | locus YOR061W, strain CKA2, active compounds read low 0.861 | locus YOR119C, strain RIO1, active compounds read low 0.938 | locus YOR231W, strain MKK1, active compounds read low 0.912 | locus YOR329C, strain SCD5, active compounds read low 1.02 | locus YPL031C, strain PHO85, active compounds read low 0.899 | locus YPL153C, strain RAD53, active compounds read low 0.921 | locus YPL204W, strain HRR25, active compounds read low 0.853 | locus YPL209C, strain IPL1, active compounds read low 1.02 | locus YPL256C, strain CLN2, active compounds read low 1.07 | locus YPR025C, strain CCL1, active compounds read low 1.02 | locus YPR106W, strain ISR1, active compounds read low 0.998 | locus YPR111W, strain DBF20, active compounds read low 1 | strain NNK1, active compounds read low 1 | strain TSCII, active compounds read low 1.01
